Results taken from PubChem BioAssay (Tox21).
Several values for one entry are separate records, joined by “and”; a condition that tells them apart may be missing. Equal values may be shown once. Inconclusive results are not listed. Activity calls are given as the source filed them. Calls come from the whole dose curve; as a rule, active = well fitted curve in the direction sought with a large enough effect in the repeat runs; inconclusive = weak or mixed curves; inactive = no such curve, though single readings can be large; an effect the other way counts as inactive or inconclusive.

Experiment: qHTS RealTime-Glo MT Cell Viability Assay in HEK293 cells - 40 hour (AID 1224874); note: nearly all actives have a fitted effect of over 50% in size
Details: RealTime-Glo luminescence; max response: hits give low values
How it was run: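 Real-time viability in HEK293: signal arises when living cells convert a prosubstrate for NanoLuc in the medium, so luminescence tracks viable cell number. Compound (23 nL, DMSO) added 5 h post-seeding; kinetic reads at 0–40 h, 37 C.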
% is set by controls: 0 for no effect and ±100 for the full control effect; potency is the fitted concentration of half-maximal effect.

SMILES | Potency | max response
O=c1[nH]c2ccccc2n1CCCN1CCN(C(c2ccccc2)c2ccccc2)CC1 | 12 µM (active) | 
CC(=O)[C@H]1CC[C@H]2[C@@H]3CCC4=CC(=O)CC[C@]4(C)[C@H]3CC[C@]12C | 13.7 µM (active) and 17.4 µM (active) | 
CCCc1ccc(OCC(=O)N2CCN(C(=O)COc3ccc(CCC)cc3OC)CC2)c(OC)c1 | 8.49 µM (active) | 
COc1cc(S(=O)(=O)O)c(C)cc1N=Nc1c(O)ccc2cc(S(=O)(=O)O)ccc12 |  | -10.3% (inactive)
O=C(Nc1ccc2c(O)c(N=Nc3ccc(N=Nc4ccc(S(=O)(=O)O)cc4)cc3)c(S(=O)(=O)O)cc2c1)c1ccccc1 |  | -19.7% (inactive)
Nc1cc(Cl)c(O)c(Cl)c1 |  | -1.5% (inactive)
Clc1nnc(Cl)c2ccccc12 |  | -4.03% (inactive)
CCOC(=O)c1ccc(C2CCC(NC[C@H](O)COc3ccc(O)c(NS(C)(=O)=O)c3)CC2)cc1 (stereo partly specified) | 20.2 µM (active) | 
COc1ccc2c(c1)c(CC(=O)OC/C=C(\C)CC/C=C(\C)CCC=C(C)C)c(C)n2C(=O)c1ccc(Cl)cc1 |  | -0.256% (inactive)
C=CC(=O)Nc1cc2c(Nc3ccc(F)c(Cl)c3)ncnc2cc1OCCCN1CCOCC1 | 9.52 µM (active) | 
CCCCN(CCCC)CC(O)c1cc(Cl)cc2c1-c1ccc(Cl)cc1/C2=C/c1ccc(Cl)cc1 (stereo unspecified) |  | -17.2% (inactive)
COC1=C(OC)C(=O)C(CCCCCCCCCCO)=C(C)C1=O | 5.35 µM (active) | 
CCCCCCCCCCCCOCCOCCOCCOCCOCCOCCOCCOCCOCCO | 4.77 µM (active) | 

Experiment: A CellTox Green Cytotoxicity Assay to monitor cytotoxicity in HEK293 cells - 24 hour (AID 1224875); note: nearly all actives have a fitted effect of over 45% in size
Details: CellTox Green fluorescence; series mostly up to 76.8 µM; activity change: at the top concentration
How it was run: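 Cells (HEK293, 600/well) and dye reagent are dispensed together. After 5 h at 37 C, 23 nL compound is pinned in. Plates stay at 37 C for 40 h with fluorescence read at 0h, 8h, 16h, 24h, 32h and 40h.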

SMILES | activity change | Potency
O=c1[nH]c2ccccc2n1CCCN1CCN(C(c2ccccc2)c2ccccc2)CC1 | -1.81% [at 35.3 µM, hits give high values] (inactive) | 
CC1=Nc2ccccc2C1(C)C | -0.665% (inactive) | 
CCCc1ccc(OCC(=O)N2CCN(C(=O)COc3ccc(CCC)cc3OC)CC2)c(OC)c1 | 23% [at 35.3 µM, hits give high values] (inactive) | 
O=[N+]([O-])c1ccc(O)cc1C(F)(F)F | 2.93% (inactive) | 
OC[C@H]1O[C@H](O[C@H]2O[C@H](CO)[C@@H](O)[C@H](O)[C@H]2O)[C@H](O)[C@@H](O)[C@@H]1O | 4.3% (inactive) | 
CCCC(=O)OCOC(=O)C1=C(C)NC(C)=C(C(=O)OC)C1c1cccc(Cl)c1Cl (stereo unspecified) | -2.37% [at 35.3 µM, hits give high values] (inactive) | 
COc1cc(S(=O)(=O)O)c(C)cc1N=Nc1c(O)ccc2cc(S(=O)(=O)O)ccc12 | -35.2% (inactive) | 
O=C(Nc1ccc2c(O)c(N=Nc3ccc(N=Nc4ccc(S(=O)(=O)O)cc4)cc3)c(S(=O)(=O)O)cc2c1)c1ccccc1 | -40.3% (inactive) | 
CCCC[P+](C)(CCCC)CCCC | 15% (inactive) | 
Nc1cc(Cl)c(O)c(Cl)c1 | -2.03% (inactive) | 
Clc1nnc(Cl)c2ccccc12 | -0.299% (inactive) | 
CCCCCCCCCCCC(=O)OCC(C)OC(=O)CCCCC(=O)O (stereo unspecified) | -11.3% [at 35.3 µM, hits give high values] (inactive) | 
Cc1c(C)c2c(c(C)c1O)CC[C@@](C)(CCC[C@H](C)CCC[C@H](C)CCCC(C)C)O2 | -14.2% (inactive) | 
Cc1ccc(C(=O)O)cc1 | 0.793% (inactive) | 
COc1ccc2c(c1)c(CC(=O)OC/C=C(\C)CC/C=C(\C)CCC=C(C)C)c(C)n2C(=O)c1ccc(Cl)cc1 | 14.3% [at 35.3 µM, hits give high values] (inactive) | 
C=CC(=O)Nc1cc2c(Nc3ccc(F)c(Cl)c3)ncnc2cc1OCCCN1CCOCC1 |  | 19 µM (active)
Cc1cc(C(C)(C)C)cc(C)c1CC1=NCCN1 | -7.57% [at 35.3 µM, hits give high values] (inactive) | 
CCCCN(CCCC)CC(O)c1cc(Cl)cc2c1-c1ccc(Cl)cc1/C2=C/c1ccc(Cl)cc1 (stereo unspecified) | -1.82% [at 35.3 µM, hits give high values] (inactive) | 
NC[C@H]1O[C@H](O[C@H]2[C@H](O[C@@H]3O[C@H](CO)[C@@H](O)[C@H]3O)C(O)[C@H](N)C[C@@H]2N)[C@H](N)[C@@H](O)[C@@H]1O (stereo partly specified) | -9.09% [at 6.97 µM, hits give high values] (inactive) | 
CC(C)=CCNc1ncnc2c1ncn2[C@@H]1O[C@H](CO)[C@@H](O)[C@H]1O | -12.1% [at 35.3 µM, hits give high values] (inactive) | 
C[C@@H](O)[C@H](N)C(=O)O | -4.79% [at 15.8 µM, hits give high values] (inactive) | 
COC1=C(OC)C(=O)C(CCCCCCCCCCO)=C(C)C1=O | 0.635% [at 35.3 µM, hits give high values] (inactive) | 
CCCC(=O)OCCc1ccccc1 |  | 43.6 µM (active)
C#C[C@]1(OC(C)=O)CC[C@H]2[C@@H]3CCC4=C/C(=N/O)CC[C@@H]4[C@H]3CC[C@@]21CC | 6.28% [at 35.3 µM, hits give high values] (inactive) | 
CCOC(=O)Cn1cccc1-c1nc(-c2ccc(OC)cc2)c(-c2ccc(OC)cc2)s1 | 7.47% [at 35.3 µM, hits give high values] (inactive) | 
O=C1NC(=O)[C@@H]2CC=CC[C@H]12 | -3.89% (inactive) | 
Fc1ccc(C(c2ccc(F)cc2)N2CCNCC2)cc1 | -1.74% [at 35.3 µM, hits give high values] (inactive) | 
CC/C=C\CCCCCO | -2.04% (inactive) | 
